Compound activity: PubChem BioAssay, National Center for Advancing Translational Sciences (NCATS)
Rows were chosen to be rich in hits. Some 15% of all compounds tested hit in one or more screens of this group.
RORgamma inh: ROR gamma (mouse) transcription inhibition; AID 2551; actives 5.4% (n = 310,000); P51450; Potency, µM (highest dose often 53.6 µM), for the others: top-dose activity change, negative = inhibition, hits mostly inhibitors; Drosophila S2 Gal4-RORgamma UAS-luciferase reporter, 20 h; also: nearly all actives have a fitted effect of over 60% in size
Target sequence (P51450 whole entry, looked up, the tested form may be a part): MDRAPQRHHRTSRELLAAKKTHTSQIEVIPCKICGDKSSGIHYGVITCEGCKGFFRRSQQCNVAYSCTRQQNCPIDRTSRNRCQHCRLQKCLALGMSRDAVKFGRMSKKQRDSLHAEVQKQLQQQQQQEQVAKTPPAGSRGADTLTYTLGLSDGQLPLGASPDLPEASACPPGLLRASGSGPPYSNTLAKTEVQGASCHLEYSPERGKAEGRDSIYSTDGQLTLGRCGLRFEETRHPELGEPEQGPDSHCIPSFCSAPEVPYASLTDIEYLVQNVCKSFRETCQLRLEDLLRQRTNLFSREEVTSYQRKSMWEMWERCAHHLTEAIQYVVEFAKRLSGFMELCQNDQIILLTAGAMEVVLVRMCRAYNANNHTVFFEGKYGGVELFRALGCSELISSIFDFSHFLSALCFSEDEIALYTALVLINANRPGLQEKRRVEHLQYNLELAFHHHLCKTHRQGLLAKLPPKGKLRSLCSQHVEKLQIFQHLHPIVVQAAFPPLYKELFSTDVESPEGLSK
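Compounds are pin-transferred onto Drosophila Schneider cells expressing a copper-inducible Gal4–ROR gamma transactivation domain fusion. After 1 hr, copper sulfate is added to 700 uM final; luciferase is read 20 hr later.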
12-LOX inh: inhibitors of human 12S-lipoxygenase ALOX12; P18054; purified 12hLO, xylenol orange hydroperoxide absorbance; Potency, µM (series often up to 108 µM), for the others: at the highest dose activity change, negative = inhibition, actives largely listed as inhibitors; actives 1.1% (n = 580,000)
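Purified human 12hLO (150 nM final) in 25 mM Hepes, 0.01% Triton X-100, pH 7.0 was preincubated 15 min at room temperature with compound. Then 40 uM arachidonic acid was added, 30 min. Hydroperoxide was read by Fe-XO absorbance ratio 573/405 nm.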
VP16 counter: counter-screen for ROR gamma inhibitors: Gal4-VP16 reporter. Drosophila S2 Gal4-VP16 UAS-luciferase, luminescence, 20 h. Potency, µM (doses to about 53.6 µM), inactives show at the highest dose activity, negative = inhibition, usual class: inhibitors. actives 3.5% (n = 310,000). AID 2546;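 also: Gal4-VP16 expression switched on by copper sulfate through the metallothionein promoter; nearly all actives have a fitted effect of over 50% in size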
ELG1 DNA repair: inhibitors of ELG1-dependent DNA repair in HEK293T cells; HEK293T ELG1-luciferase reporter, luminescence, 16 h; DNA damage induced by 5-fluorouridine; AID 504467; Potency, µM (series often up to 46.1 µM), inactives show top-dose activity change, negative = inhibition, actives largely listed as inhibitors; actives 2.3% (n = 330,000); also: nearly all actives have a fitted effect of over 55% in size
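Reporter activity after DNA damage by 5-fluorouridine is monitored. Compound-treated cells incubate 16 hr at 37 °C, then ONE-Glo is added for 30 min before luminescence reading.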
TDP1 cell noCPT: qHTS for Inhibitors of human tyrosyl-DNA phosphodiesterase 1 (TDP1): qHTS in cells in absence of CPT; DT40 Tdp1-/- hTDP1 cells, no CPT, ATP luminescence, 48 h; Potency, µM (titrated, usually from 46.2 µM), without a hit: at the highest dose activity change, negative = growth inhibition, hits mostly inhibitors; actives 15% (n = 420,000); also: nearly all actives have a fitted effect of over 55% in size
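Growth of hTDP1-complemented DT40 Tdp1-knockout cells is measured by ATP luminescence after at least 48 hr compound exposure at 37 °C, with DMSO substituting for the 20 nM CPT used in the parallel screen.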
TDP1 cell CPT: DT40-hTDP1 cell growth loss with CPT; chicken DT40 Tdp1-/-;hTDP1 cells + 20 nM CPT, ATP luminescence, 48 h; Potency, µM (top dose mostly 46.2 µM), for the others: top-dose activity change, negative = growth inhibition, actives largely listed as inhibitors; actives 12% (n = 420,000); also: nearly all actives have a fitted effect of over 55% in size
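Chicken DT40 Tdp1-/- cells stably complemented with human TDP1 were seeded at 400 cells/well in medium containing 20 nM camptothecin, exposed to pin-transferred compounds, and grown at 37 °C for at least 48 hr. Viability was read as ATP luminescence.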
* marks the source's active call; other numbers are inactive results; i = inactive; ? = inconclusive; · = no result given; [ ] = remark or other dose. Calls follow the shape of the dose curve; as a rule, active = well fitted curve in the direction sought with a large enough effect; inconclusive = small, poorly fitted or top-dose-only effect, or another doubt; inactive = no such curve, though single readings can be large; an effect the other way counts as inactive or inconclusive. % is scaled to controls: 0 for no effect and ±100 for the full control effect; potency is read from the fitted curve at half-maximal effect.

SMILES	RORgamma inh	12-LOX inh	VP16 counter	ELG1 DNA repair	TDP1 cell noCPT	TDP1 cell CPT
Cc1nn(-c2ccc(C(=O)Nc3nnc(C4CC4)s3)cc2)c(C)c1Cl	-2%	0%	1%	-11%	-9%	-5%
CN(C(=O)C(c1ccccc1)c1ccccc1)c1nc2ccccc2o1	·	-25%	·	·	·	·
COc1ccc(C(C[N+](=O)[O-])c2c(C)[nH]n(-c3ccccc3)c2=O)cc1 (centres undefined)	13µM*	?	?	-15%	16µM*	13µM*
COc1ccc(/C=N/NC(=S)Nc2ccccc2)cc1COc1cccc(C)c1C	0.35µM*	-23%	0.71µM*	20%	?	?
Cc1c(C2(O)CCCCC2)[nH]c2cc(C(F)(F)F)ccc12	·	?	·	-7%	16µM*	21µM*
O=C(CC(=O)Nc1ccc(Br)cc1)Nc1ccc(Br)cc1	3%	0%	-3%	5%	10%	13%
OC(c1ccc(Cl)c(Cl)c1)c1ncc(-c2ccccc2C(F)(F)F)[nH]1 (centres undefined)	·	-17%	·	·	18µM*	?
CC1CN=C(c2ccc(Cl)cc2)c2c3ccccc3[n+]([O-])n21 (centres undefined)	·	-2%	·	·	·	·
Cc1ccc(OCC(=O)NNC(=O)CSc2ncnc3sc(C)c(C)c23)cc1	-15%	-2%	4%	16%	-20%	?
N#C/C(=C(/O)c1ccc([N+](=O)[O-])cc1)c1nnc2n1CCCCC2	18µM*	12%	?	-18%	1%	1%
N#C/C(=C(/O)COc1ccc(Cl)cc1)c1nc2ccccc2s1	-18%	-7%	-3%	?	9.2µM*	?
COc1ccc(CCNC(=O)c2cnn3c2NC(=C2CC2)C=C3C(F)F)cc1OC	·	·	·	·	13µM*	11µM*
O=C(NCC(c1ccc(F)cc1)N1CCOCC1)c1nn(-c2ccccc2)c(=O)c2ccccc12 (centres undefined)	·	-17%	·	?	21µM*	?
COc1ccc(CN2CC(Oc3ccccc3C(=O)NCc3ccccc3)C2)c(OC)c1	·	46%	·	·	·	·
CN(C)C(=S)NC(=O)C(c1ccccc1)c1ccccc1	1.4µM*	4%	?	-6%	?	8%
COc1cc(OC)c2c(C)cc(=O)oc2c1C(CCN1CCOCC1)c1ccc(N(C)C)cc1 (centres undefined)	-9%	1%	-10%	-10%	16µM*	5.2µM*
O=C(Nc1c(C(=O)Nc2cccc(F)c2)oc2ccccc12)c1cc2ccccc2o1	·	-24%	·	·	15µM*	18µM*
CCCCn1c(=O)n(CC(=O)NCc2ccc(C)cc2)c(=O)c2c1ncn2Cc1ccco1	·	-12%	·	·	·	·
CCn1c(CNc2ccc(C(=O)O)cc2)nc2ccccc21	10µM*	23%	-1%	·	?	?
COC(=O)c1ccc(CSc2nc(C)nc3sc(C)c(C)c23)o1	?	9%	4µM*	18%	10µM*	15µM*
CCn1cc(C(=O)O)c(=O)c2cnc(N3CCN(C(=S)Nc4ccccc4)CC3)nc21	4%	-19%	-7%	-21%	?	?
COc1cc(C2CC(=O)Nc3[nH]ncc32)ccc1OCc1ccc(Cl)cc1 (centres undefined)	·	-41%	·	·	·	·
COc1ccc(Nc2ccc(S(=O)(=O)N3CCCCC3)cc2[N+](=O)[O-])cc1Cl	33%	-3%	-9%	-3%	?	?
CC(C)Nc1nc(C(=O)Nc2nnc(C(C)C)s2)cs1	·	39%	·	·	·	·
C/C=N\NC(=O)COc1cc(C)ccc1C	13µM*	0%	-1%	3%	10%	14%
SMILES	RORgamma inh	12-LOX inh	VP16 counter	ELG1 DNA repair	TDP1 cell noCPT	TDP1 cell CPT
Cc1cc(C(=O)Nc2cccc3cccnc23)ccc1[N+](=O)[O-]	1%	0%	-5%	?	?	-18%
CCOc1ccc(N(C(=O)c2snc(C(N)=O)c2N)C(C(=O)NCC2CCCO2)c2ccco2)cc1 (centres undefined)	26%	-4%	-3%	-3%	?	?
O=c1[nH]cnc2c1C1(CCCC1)Cc1ccccc1-2	-2%	?	-9%	10%	-2%	-7%
CC(C)CNC(=O)Cc1ccc(-n2c(=O)c3ccccc3n(Cc3ccccc3F)c2=O)cc1	·	10%	·	·	·	·
Cn1nnnc1SCC(=O)N(Cc1cccs1)c1ccc2c(c1)OCCO2	·	0%	·	·	·	·
COc1ccccc1NC(C)=O	-15%	11%	-1%	6%	-2%	-1%
CCCCOc1ccc(CN2CCCCC2)cc1	-19%	4%	-16%	29%	-11%	-22%
O=C(NCC1Cc2cc(F)cc(-c3cnccn3)c2O1)c1cccc(Cl)c1 (centres undefined)	·	10%	·	·	18µM*	?
CC1CCC(C(=O)Nc2ccc(Br)cc2)CC1 (centres undefined)	·	15%	·	·	·	·
COc1cccc(CN2CCCC(c3nc(-c4ccncc4)ncc3-c3ccccc3C)C2)c1O (centres undefined)	·	38%	·	·	-32%	?
CCOC(=O)c1sc(NC(=O)CCN2C(=O)C3CCCCC3C2=O)cc1C (centres undefined)	·	200%	·	17%	10%	-4%
COc1cccc(CN2CCCCCCNC(=O)CC2c2ccccc2)c1OC (centres undefined)	·	-16%	·	·	·	·
Cn1c(SCC(=O)NCC2CCCO2)ncc(C(=O)Nc2ccccc2)c1=O (centres undefined)	·	2%	·	?	23µM*	26µM*
CNC(=O)[C@@H]1CN(C(=O)CCc2ccccc2OC)C[C@H]1COC	·	16%	·	·	·	·
COc1cc2c(c(OC)c1)C(c1cccc(Cl)c1Cl)C1=C(CCCC1=O)N2 (centres undefined)	·	-18%	·	·	·	·
CCn1cc2nc(SCC(=O)Nc3ccc(OC)c(OC)c3)n(Cc3ccc(Cl)cc3)c(=O)c2n1	·	-25%	·	·	?	18µM*
CCOc1ccc(NC(=O)CC2C(=O)N(c3ccccc3)C(=O)N2Cc2cccc(OC)c2)cc1 (centres undefined)	·	?	·	·	21µM*	10µM*
CC(=O)/C(=N/Nc1ccc(C)cc1)Sc1nnc(CCc2ccccc2)n1-c1ccccc1	?	-7%	?	-24%	-15%	?
O=C(Cc1ccccc1)N[C@H](c1ccccc1)P(=O)(O)CO	2.8µM*	-9%	-4%	10%	3%	-3%
CCc1ccc(/C=C2/SC(=S)N(CCC(=O)Nc3ccc(C(=O)O)cc3)C2=O)cc1	3.5µM*	-25%	-7%	-3%	·	·
Cc1ccc(NC(=O)COc2ccccc2)cc1Cl	-41%	·	4%	18%	-29%	30%
Cc1ccc(-n2ncc3c(NNC(=O)c4ccco4)ncnc32)cc1C	3.5µM*	i	7.1µM*	?	?	?
